Assay outcomes as filed in PubChem BioAssay.
This is one part of a sample in which hits are shown more often than they occur.
Cycloheximide cs = counter-screen for Shiga toxin inhibitors: cycloheximide protein synthesis inhibition | cell reporter, cycloheximide protein synthesis inhibition counterscreen | 12% of 300,000 active | max response, %; in the data active = max response mostly above about 13%, no sharp cut-off; inactive = mostly below about 14%; note: read at 38.3 µM for the half of the compounds with a filed dose; 0% is about no effect
RE007 growth inh = less growth of the S. pombe RE007 Vpr strain. S. pombe RE007 Vpr strain, BacTiter-Glo ATP luminescence, 24 h. Potency, µM (titrated, usually from 92.2 µM), for the others: at the highest dose activity change, negative = less growth, hits mostly inhibitors. 0.21% of 360,000 active; active = well fitted falling curve with a large enough effect; inconclusive = small, poorly fitted or top-dose-only effect; inactive = no such curve, though single readings can be large or run the other way; note: potency is the fitted concentration of half-maximal effect; % is set by controls: 0 for no effect and ±100 for the full control effect; nearly all actives have a fitted effect of over 50% in size
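Fission yeast strain RE007, carrying one chromosomally integrated HIV-1 vpr copy, was seeded at OD 0.01 in PMG+AL medium with 23 nL pinned compound. After 24 h at 30 °C and 99% humidity, viability was read by BacTiter-Glo luminescence.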
Shiga toxin inh = Shiga toxin inhibition | Vero cells, Shiga toxin protein synthesis inhibition reporter | inhibition, % at 38.7 µM | 9.2% of 290,000 active | AID 2315; in the data active = inhibition mostly above about 28%, no sharp cut-off; inactive = mostly below about 43%; note: 0% is about no effect
FBPA Giardia inh = blocks Giardia fructose-bisphosphate aldolase activity; AID 2451; A8B2U2; 0.71% of 290,000 active; Potency, µM (series often up to 59.6 µM), without a hit: at the top dose activity, negative = inhibition, most hits filed as inhibitors; purified Giardia FBPA; note: potency is the fitted concentration of half-maximal effect; % is set by controls: 0 for no effect and ±100 for the full control effect; nearly all actives have a fitted effect of over 55% in size
Target sequence (A8B2U2 whole entry, looked up): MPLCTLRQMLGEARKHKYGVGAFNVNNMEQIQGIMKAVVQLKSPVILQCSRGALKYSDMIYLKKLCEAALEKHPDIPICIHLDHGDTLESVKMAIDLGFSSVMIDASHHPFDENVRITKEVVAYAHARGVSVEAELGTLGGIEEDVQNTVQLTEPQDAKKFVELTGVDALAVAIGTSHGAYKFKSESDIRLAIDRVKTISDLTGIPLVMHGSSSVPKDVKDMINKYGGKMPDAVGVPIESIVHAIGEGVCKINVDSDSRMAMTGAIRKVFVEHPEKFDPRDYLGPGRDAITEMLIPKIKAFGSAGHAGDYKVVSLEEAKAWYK
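40 nM FBPA preincubated 10 min at RT with compound (up to 57.5 uM final), then substrate plus GAPDH/TPI/NAD/arsenate coupling and diaphorase/resazurin added. Fluorescence read after 20 min at RT, 525/598 nm.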
Tb PYK inh = inhibitors of Trypanosoma brucei pyruvate kinase. TbPYK enzyme, Kinase-Glo Plus ATP luminescence, 45 min. 0.12% of 410,000 active. Potency, µM (top dose mostly 76.8 µM), inactives show at the top dose activity, negative = inhibition, actives largely listed as inhibitors; note: potency is the fitted concentration of half-maximal effect; % is set by controls: 0 for no effect and ±100 for the full control effect; nearly all actives have a fitted effect of over 50% in size
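Readout: single end-point luminescence (Kinase-Glo Plus, 10 min). Reaction conditions were TbPYK/substrate plus 130 uM ADP, 45 min at RT, pH 7.2 TEA buffer. No-enzyme wells served as controls, and data were normalized before concentration-response fitting.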
LmPK inh = blocks Leishmania mexicana pyruvate kinase activity; Q27686; purified LmPK, Kinase-Glo ATP luminescence, 1 h; Potency, µM (highest dose often 57.5 µM), for the others: at the top dose activity change, negative = inhibition, hits mostly inhibitors; 0.37% of 290,000 active; AID 1721; note: potency is the fitted concentration of half-maximal effect; % is set by controls: 0 for no effect and ±100 for the full control effect
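Purified LmPK (0.1 nM) with 0.5 mM PEP and 0.1 mM ADP in imidazole buffer pH 7.2 with MgCl2/KCl, 1 h at room temperature. ATP formed was read by luciferase luminescence and normalized to no-enzyme and uninhibited controls.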
LmPK confirm = Confirms inhibition of Leishmania mexicana pyruvate kinase | 40% of 150 active | purified LmPK, Kinase-Glo ATP luminescence, 1 h | shares compounds with LmPK inh | Potency, µM (top dose mostly 57.5 µM), for the others: at the top dose activity change, negative = inhibition, hits mostly inhibitors | AID 2559;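 active = compounds giving a full or partial concentration-response curve, as inhibitors or activators; inconclusive = weak, top-dose-only or unclear curve responses; inactive = no response at any tested dose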
* hit, by the source's call; u = inconclusive; x = no result given; + = active, no number; [ ] = dose if it differs, or a comment. Unless noted, calls come from the whole dose curve; as a rule, active = well fitted curve in the direction sought with a large enough effect; inconclusive = small, poorly fitted or top-dose-only effect, or another doubt; inactive = no such curve, though single readings can be large; an effect the other way counts as inactive or inconclusive.

SMILES | Cycloheximide cs | RE007 growth inh | Shiga toxin inh | FBPA Giardia inh | Tb PYK inh | LmPK inh | others
CSc1ccc(CCNC(=O)c2csc3c2CCCCC3)cc1 | x | x | x | x | -6% | x
CN(Cc1ccccc1)C(=O)C1CCN(S(=O)(=O)c2ccc3c(c2)oc(=O)n3C)CC1 | x | x | x | x | -10% | x
C=CCn1c2ccccc2c(=O)c2cc(C#CC[C@@H](C)O)ccc21 | x | -23% | x | x | -1% | x
CCOc1ccc(OCC(=O)Nc2nccs2)cc1 | 13 | u | -2 | 0% | 22µM* | 10µM* | LmPK confirm=13µM*
CCCn1c(SCC(=O)c2ccc3c(c2)OCCO3)n[nH]c1=O | 30* | 5% | 62* | 4% | -4% | 1%
CC1CN=C(Nc2ccccc2)S1 (stereo not given) | 9 | -10% | 8 | -10% | -5% | 1%
CC(=O)/C(N=Nc1ccc2c(c1)OCO2)=C(\C)O | 74* | -12% | 108* | 6% | -2% | -25%
CCC1CCCCN1C(=O)Cn1c(=O)n(CCCCCC(=O)NCc2ccc(F)cc2)c(=O)c2sccc21 (stereo not given) | x | x | x | x | 1% | x
CN(CC(=O)NCCc1ccc(F)cc1)Cc1cccs1 | 28* | -1% | 26 | 5% | -1% | -2%
CCOC(=O)c1c(C)[nH]c(C(=O)N/N=C\c2ccccc2Cl)c1C | 20* | -2% | 21 | -1% | -7% | 1%
COc1ccc(N2C(=O)c3ccccc3NC23CCCCC3)cc1 | 26* | -2% | 52 | -1% | -4% | u
Cc1cccc(C(=O)OCc2cc(=O)n3ccsc3n2)c1 | x | x | x | x | 1% | x
COc1ccc(CNc2nc(-c3ccco3)nn2S(=O)(=O)c2ccc(Cl)cc2)cc1OC | x | x | x | x | -2% | x
COc1cccc(C=NNC(=O)c2ccncc2)c1O | x | -8% | x | x | -2% | x
CCn1cc(Br)c(C(=O)Nc2cccc(SC)c2)n1 | 32* | -11% | + | -1% | 0% | 0%
Cc1ccccc1N=CC1=C(O)c2ccccc2C1=O | 35* | u | 42 | -12% | u | 4µM* | LmPK confirm=15µM*
COc1cccc(Cn2c(CNS(=O)(=O)c3ccc4c(c3)CCCC4)nc3cccnc32)c1 | x | x | x | x | -1% | x
O=C1OCc2cc(NC(=O)C3COc4ccccc4O3)ccc21 (stereo not given) | 14 | -16% | -4 | -3% | 1% | -1%
O=C(CSc1nnc(-c2cccs2)n1Cc1ccco1)Nc1ccc2c(c1)OCO2 | 26 | 15% | -21 | -4% | -4% | 5%
CCOC(=O)C1CCC(CN(Cc2ccc(Cl)cc2)S(=O)(=O)c2ccc(Br)cc2)CC1 (stereo not given) | x | x | x | x | -1% | x
COc1ccc(NC(=O)C2CCN(Cc3cnn(-c4ccccc4)c3-n3cccc3)CC2)cc1OC | 34* | -1% | 49* | u | -5% | 4%
O=c1cc(-c2ccccc2)[nH]n1-c1nc2ccccc2s1 | 13 | -5% | 22 | u | -4% | 4%
COc1ccc(-c2ccc(=O)n(Cc3ccc([N+](=O)[O-])cc3)n2)cc1 | -1 | -12% | -4 | -4% | -1% | -5%
Cc1ccc(CNC(=O)Nc2cccs2)cc1 | 50* | 15% | 51* | 3% | -6% | 3%
CNC(=O)NC(=O)COc1ccc2oc3c(c2c1)CCCC3 | 22* | -1% | 58* | -4% | 4% | 0%
CS(=O)(=O)c1ccc(C(=O)NCCN2C(=O)S/C(=C\c3cccnc3)C2=O)cc1[N+](=O)[O-] | 31* | -2% | 8 | -9% | -4% | 0%
CCOc1ccc(-c2noc(-c3cccnc3)n2)cc1OCC | 1 | 3% | 12 | -5% | 1% | 1%
Cc1cc(OC(C)C(=O)Nc2c(C(=O)c3ccc(F)cc3)oc3ccccc23)ccc1Cl (stereo not given) | x | x | x | x | 0% | x
